# The sample as a whole holds a higher share of the strongest signals than the screen did.
# B1: LF82 (Escherichia coli) (protein)
# chain: ADWGPCRTASGDPFIFVTSFTKNIQNPTDNVTGQTYPDFYQWALGDKYSGVCECPSPNPTEARPTLYKTESTLAAGHNSTYFKITNNLEVSTRVYIANVGNVQVPFINKSNSQPGRECDQPTFGWTTGSKGQLSLYIAKPFVGEQNIPQTIIVSVFGTKKENVYSSVPISQVLLSGKVTVTQGCELAAGTSLDIDFGEYQAHDFKGRTGQPPQNVQKIQKELTFNCTNISDGVHIYLSLEGTPNAAYPSAISLGNADVGAVIEDGKGNILKPNDSNSLLEMNPGSLYEYVKRKVTTTITAYPVSTTGKLPAAGDYSGVATMHVELDGGGGGGGGGGATTDLGAKGTLKFSLKISQGHHHHHH
# How the values were obtained:
# Assay in all cases: glycan array binding signal (z-score within array); higher = stronger binding
# Conditions in all cases: glycan notation: IUPAC condensed, linker removed
# [1] = target: GlcNAc(b1-3)Gal(b1-4)GlcNAc(b1-2)Man(a1-3)[GlcNAc(b1-3)Gal(b1-4)GlcNAc(b1-2)Man(a1-6)]Man(b1-4)GlcNAc(b1-4)GlcNAc
# Method in brief: (§1)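 Arrays were curated from the Consortium for Functional Glycomics database, 3228 in total, and kept only where the protein sequence was available. Binding is expressed as a within-array Z-score. This score was averaged across arrays of the same protein sequence at different concentrations or buffers and across linkers, and negative values can be read as non-binding.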
# [2] = target: GlcNAc(b1-3)Gal(b1-4)GlcNAc(b1-3)Gal(b1-4)GlcNAc(b1-2)Man(a1-3)[GlcNAc(b1-3)Gal(b1-4)GlcNAc(b1-3)Gal(b1-4)GlcNAc(b1-2)Man(a1-6)]Man(b1-4)GlcNAc(b1-4)GlcNAc
# Method in brief: as §1
# [3] = target: GlcNAc(b1-3)Gal(b1-4)GlcNAc(b1-6)[Gal(b1-3)]GalNAc
# Method in brief: as §1
# [4] = target: GlcNAc(b1-3)Gal(b1-4)GlcNAc(b1-6)[GlcNAc(b1-3)Gal(b1-3)]GalNAc
# Method in brief: as §1
# GlcNAc(b1-3)Man = target: GlcNAc(b1-3)Man
# Method in brief: as §1
# [5] = target: GlcNAc(b1-4)GlcNAc(b1-4)GlcNAc(b1-4)GlcNAc(b1-4)GlcNAc(b1-4)GlcNAc
# Method in brief: as §1
# [6] = target: GlcNAc6S(b1-3)Gal(b1-4)GlcNAc
# Method in brief: as §1
# [7] = target: Man(a1-2)Man(a1-6)[Man(a1-3)]Man(a1-6)[Man(a1-2)Man(a1-2)Man(a1-3)]Man(b1-4)GlcNAc(b1-4)GlcNAc
# Method in brief: as §1
# Man(b1-4)GlcNAc = target: Man(b1-4)GlcNAc
# Method in brief: as §1
# Neu5Ac(a2-3)Gal = target: Neu5Ac(a2-3)Gal
# Method in brief: as §1
# [8] = target: Neu5Ac(a2-3)Gal(b1-3)GalNAc6S
# Method in brief: as §1
# [9] = target: Neu5Ac(a2-3)Gal(b1-3)GlcNAc(b1-2)[Neu5Ac(a2-3)Gal(b1-3)GlcNAc(b1-4)]Man(a1-6)[Neu5Ac(a2-3)Gal(b1-3)GlcNAc(b1-2)Man(a1-3)]Man(b1-4)GlcNAc(b1-4)GlcNAc
# Method in brief: as §1
# [10] = target: Neu5Ac(a2-3)Gal(b1-3)GlcNAc(b1-3)Gal(b1-3)GlcNAc
# Method in brief: as §1
# [11] = target: Neu5Ac(a2-3)Gal(b1-3)GlcNAc(b1-6)GalNAc
# Method in brief: as §1
# [12] = target: Neu5Ac(a2-3)Gal(b1-3)[Fuc(a1-4)]GlcNAc(b1-3)Gal(b1-4)[Fuc(a1-3)]GlcNAc
# Method in brief: as §1
# Neu5Ac(a2-3)Gal(b1-4)Glc = target: Neu5Ac(a2-3)Gal(b1-4)Glc
# Method in brief: as §1
# [13] = target: Neu5Ac(a2-3)Gal(b1-4)GlcNAc(b1-2)[Neu5Ac(a2-3)Gal(b1-4)GlcNAc(b1-4)]Man(a1-3)[GlcNAc(b1-4)][Neu5Ac(a2-3)Gal(b1-4)GlcNAc(b1-4)Man(a1-6)]Man(b1-4)GlcNAc(b1-4)GlcNAc
# Method in brief: as §1
# [14] = target: Neu5Ac(a2-3)Gal(b1-4)GlcNAc(b1-6)[Neu5Ac(a2-3)Gal(b1-3)]GalNAc
# Method in brief: as §1
# [15] = target: Neu5Ac(a2-3)Gal(b1-4)[Fuc(a1-3)]GlcNAc(b1-3)Gal(b1-4)GlcNAc
# Method in brief: as §1
# [16] = target: Neu5Ac(a2-3)Gal(b1-4)[Fuc(a1-3)]GlcNAc(b1-3)Gal(b1-4)[Fuc(a1-3)]GlcNAc(b1-3)Gal(b1-4)[Fuc(a1-3)]GlcNAc
# Method in brief: as §1
# [17] = target: Neu5Ac(a2-3)Gal(b1-4)[Fuc(a1-3)]GlcNAc(b1-3)GalNAc
# Method in brief: as §1
# [18] = target: Neu5Ac(a2-6)Gal(b1-3)GlcNAc(b1-3)[Gal(b1-4)GlcNAc(b1-6)]Gal(b1-4)Glc
# Method in brief: as §1
# [19] = target: Neu5Ac(a2-6)Gal(b1-4)GlcNAc(b1-2)Man(a1-6)[Gal(b1-4)GlcNAc(b1-2)Man(a1-3)]Man(b1-4)GlcNAc(b1-4)GlcNAc
# Method in brief: as §1
# [20] = target: Neu5Ac(a2-6)Gal(b1-4)GlcNAc(b1-3)Gal(b1-4)GlcNAc(b1-3)Gal(b1-4)GlcNAc
# Method in brief: as §1
# [21] = target: Neu5Ac(a2-6)Gal(b1-4)GlcNAc(b1-3)Gal(b1-4)[Fuc(a1-3)]GlcNAc(b1-3)Gal(b1-4)[Fuc(a1-3)]GlcNAc
# Method in brief: as §1
# [22] = target: Neu5Ac(a2-8)Neu5Ac(a2-8)Neu5Ac(a2-3)[GalNAc(b1-4)]Gal(b1-4)Glc
# Method in brief: as §1
# [23] = target: Neu5Ac(a2-8)Neu5Ac(a2-8)Neu5Ac(a2-8)Neu5Ac(a2-3)[GalNAc(b1-4)]Gal(b1-4)Glc
# Method in brief: as §1
# [24] = target: Neu5Ac(a2-8)Neu5Gc(a2-3)Gal(b1-4)GlcNAc
# Method in brief: as §1
# [25] = target: Neu5Gc(a2-3)Gal(b1-3)GlcNAc
# Method in brief: as §1
binder,measurement,setting,value
B1,glycan array binding signal (z-score),[1],-0.713
same,glycan array binding signal (z-score),[2],1.79
same,glycan array binding signal (z-score),[3],-0.509
same,glycan array binding signal (z-score),[4],0.416
same,glycan array binding signal (z-score),GlcNAc(b1-3)Man,0.644
same,glycan array binding signal (z-score),[5],-1.17
same,glycan array binding signal (z-score),[6],-0.173
same,glycan array binding signal (z-score),[7],0.244
same,glycan array binding signal (z-score),Man(b1-4)GlcNAc,0.456
same,glycan array binding signal (z-score),Neu5Ac(a2-3)Gal,0.191
same,glycan array binding signal (z-score),[8],0.435
same,glycan array binding signal (z-score),[9],4.88
same,glycan array binding signal (z-score),[10],-0.469
same,glycan array binding signal (z-score),[11],-0.373
same,glycan array binding signal (z-score),[12],-0.501
same,glycan array binding signal (z-score),Neu5Ac(a2-3)Gal(b1-4)Glc,0.503
same,glycan array binding signal (z-score),[13],2.08
same,glycan array binding signal (z-score),[14],-0.112
same,glycan array binding signal (z-score),[15],0.281
same,glycan array binding signal (z-score),[16],0.12
same,glycan array binding signal (z-score),[17],0.56
same,glycan array binding signal (z-score),[18],2.17
same,glycan array binding signal (z-score),[19],0.283
same,glycan array binding signal (z-score),[20],0.668
same,glycan array binding signal (z-score),[21],0.159
same,glycan array binding signal (z-score),[22],-0.553
same,glycan array binding signal (z-score),[23],2.59
same,glycan array binding signal (z-score),[24],-0.211
same,glycan array binding signal (z-score),[25],3.85

# Source: the supplement of paper PMC8728848
